Measurements reported in the supplement of paper PMC7530171.
Where a name gives a salt, the structure may show the parent alone. ± gives the standard deviation.

Tested on: THP-1
Test: THP-1 cell loss relative to DMSO control; higher = more host cell loss (toxicity); extreme values may be limits of the assay
Details: 10 µM; 4 days; infection: M. tuberculosis H37Rv
Method: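 OICR kinase inhibitor library screened in duplicate at 10 uM against M. tuberculosis-infected THP-1 macrophages, 4 days at 37 C. THP-1 cell loss (cytotoxicity or loss of adherence) was quantified from Hoechst-stained nuclei counts by high-content imaging and normalised to the 1% DMSO control; 100 = complete loss of host cells.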

Compound | THP-1 cell loss
Cn1cc(C2=C(c3cn(CCCSC(=N)N)c4ccccc34)C(=O)NC2=O)c2ccccc21 [Ro-31-8220 mesylate] | 100%
CO[C@H]1C[C@@H]2CC[C@@H](C)[C@@](O)(O2)C(=O)C(=O)N2CCCC[C@H]2C(=O)O[C@H]([C@H](C)C[C@@H]2CC[C@@H](O)[C@H](OC)C2)CC(=O)[C@H](C)/C=C(\C)[C@@H](O)[C@@H](OC)C(=O)[C@H](C)C[C@H](C)/C=C/C=C/C=C/1C [Rapamycin] | 33.4 ± 6.3%
COc1cc(SC)ccc1C(=O)N1CCC(Cc2ccccc2)CC1 | 0.379 ± 0.54%
Oc1ccc(-c2nc(-c3ccc(F)cc3)c(-c3ccncc3)[nH]2)cc1 | 8.45 ± 0.56%
CC(C)[C@H](CO)Nc1nc(Nc2ccc(C(=O)O)c(Cl)c2)c2ncn(C(C)C)c2n1 [Purvalanol B] | 1.78 ± 2.5%
Cc1[nH]c(/C=C2\C(=O)Nc3ccccc32)c(C)c1CCC(=O)O | 5 ± 7.1%
COc1ccc(Cl)cc1NC(=O)Nc1cc(C)nc2ccccc12 | 9.3 ± 13%
CC(=O)Nc1ccc([C@H](C)C(=O)Nc2ncc(C(C)C)s2)cc1 | 100%
NC(=O)c1ccc2[nH]ccc2c1 | 50 ± 71%
Nc1nccc(-c2c(-c3ccc(F)cc3)ncn2C2CCCCC2)n1 | 75 ± 8.6%
N#CC[C@H](C1CCCC1)n1cc(-c2ncnc3[nH]ccc23)cn1 | 26.3 ± 7.9%
COc1cc2nccc(Oc3ccc(NC(=O)Nc4ccc(F)cc4F)c(F)c3)c2cc1OC | 8.51 ± 5.2%
CC[C@@H]1C(=O)N(C)c2cnc(Nc3ccc(C(=O)N[C@H]4CC[C@H](N5CCN(CC6CC6)CC5)CC4)cc3OC)nc2N1C(C)C | 100%
Nc1ncnc2c1c(-c1cccc(OCc3ccccc3)c1)cn2C1CC(CN2CCC2)C1 (stereo not given) | 18.9 ± 6%
O=C1c2ccc(O)c(O)c2C(=O)c2c(O)ccc(O)c21 [Quinalizarin] | 4.66 ± 6.6%
CCn1c(-c2nonc2N)nc2c(C#CC(C)(C)O)ncc(OC[C@H]3CCCNC3)c21 | 15.8 ± 3.6%
Nc1nc(OCC2CCCCC2)c2[nH]cnc2n1 | 3.9 ± 5.5%
Nc1cc(N)c(N)cc1N [FAK Inhibitor 14] | 11.9 ± 4%
COc1cccc2cc(-c3nc([C@H]4CC[C@H](C(=O)O)CC4)n4ncnc(N)c34)[nH]c12 [OSI-027 hydrochloride] | 51.2 ± 4.5%
CCc1cncnc1N1CCN(Cc2nc3ccc(C(F)(F)F)cc3[nH]2)CC1 | 92.6 ± 10%

Compound | THP-1 cell loss
O=C(Nc1cc(C(F)(F)F)cc(C(F)(F)F)c1)c1cc(Cl)ccc1O | 53 ± 46%
Cn1cc(/C=C2\C(=O)Nc3cccnc32)c2ccccc21 | 41.8 ± 0.73%
Cc1csc(-c2nnc(Nc3ccc(Oc4ncccc4-c4ccnc(N)n4)cc3)c3ccccc23)c1 | 62.4 ± 53%
C[S+]([O-])c1ccc(-c2nc(-c3ccc(F)cc3)c(-c3ccncc3)[nH]2)cc1 (stereo not given) | 22.7 ± 8.7%
Oc1c2ccccc2c2c3c(cccc13)N=N2 | 19.8 ± 16%
COc1cc2ncnc(Nc3cccc(Cl)c3)c2cc1OC [Tyrphostin AG 1478 mesylate] | 41.5 ± 9.7%
CCOc1cc(/C=C(\C#N)C(N)=O)cc(CSc2ccccc2)c1O | 10.3 ± 14%
CC(NC(=O)C(C#N)=Cc1ccc(O)c(O)c1)c1ccccc1 (stereo not given) [Tyrphostin B44] | 3.72 ± 5.3%
CC(C)(C)n1nc(-c2cccc3ccccc23)c2c(N)ncnc21 [1-Naphthyl PP1] | 13.6 ± 19%
Cn1c(=O)n(-c2ccc(C(C)(C)C#N)cc2)c2c3cc(-c4cnc5ccccc5c4)ccc3ncc21 | 36.6 ± 7.3%
C[C@@H](N)[C@H]1CC[C@H](C(=O)Nc2ccncc2)CC1 | 15.7 ± 22%
Cc1ccc(NC(=O)c2cccc(C(C)(C)C#N)c2)cc1Nc1ccc2ncn(C)c(=O)c2c1 | 100%
Cc1cc(Nc2ncc3cc(-c4c(Cl)cccc4Cl)c(=O)n(C)c3n2)ccc1F | 88.1 ± 17%
O=S(=O)(Nc1ccccn1)c1ccc(N=Cc2c(O)[nH]c3ccc4ncsc4c23)cc1 | 100%
Fc1ccc(Cl)cc1-c1nc(Nc2ccncc2)c2nccnc2n1 | 7.31 ± 3.9%
COC(=O)Nc1ccc(-c2nc(N3CCOCC3)c3cnn(C4CCN(C(=O)OC)CC4)c3n2)cc1 | 35.6 ± 0.38%
Cn1c(=O)c(Oc2ccc(F)cc2F)cc2cnc(NC3CCOCC3)nc21 | 17.2 ± 6.1%
O=C1NCCCc2c1oc1ccc(O)cc21 | 6.23 ± 8.8%
NC(=O)Nc1sc(-c2ccc(F)cc2)cc1C(N)=O | 76.1 ± 3%
CN(C)CCOc1cc(-c2cn[nH]c2)ccc1NC(=O)C1COc2ccccc2O1 (stereo not given) | 0%
